Test results: PubChem BioAssay (NCI)
The panel holds about 83,000 compounds, 20% with a hit somewhere; the sample as a whole holds those more often.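 Testing used 96-well plates and a 48-hour single-concentration exposure. Example: -40 means 40% of the starting cells died.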 A number with no mark means an inactive call. Activity calls are given as the source filed them. The calls were made as follows: active = growth percent below 10; inactive = the rest.

Key:
Assay in all cases: NCI-60 one-dose screen, 48 h (100 = growth as untreated, 0 = no growth, -100 = all killed)
Settings in all cases: 10 µM unless noted
NCI-H23 lung = test system: NCI-H23 lung
NCI-H226 lung = test system: NCI-H226 lung
NCI-H322M lung = test system: NCI-H322M lung
HOP-62 NSCLC = test system: HOP-62 NSCLC
NCI-H460 lung = test system: NCI-H460 lung
HOP-92 NSCLC = test system: HOP-92 NSCLC
NCI-H522 lung = test system: NCI-H522 lung
A549/ATCC NSCLC = test system: A549/ATCC NSCLC
786-0 renal = test system: 786-0 renal
COLO 205 colon = test system: COLO 205 colon
DU-145 prostate = test system: DU-145 prostate
K-562 leukemia = test system: K-562 leukemia
MALME-3M melanoma = test system: MALME-3M melanoma
MDA-MB-231 breast = test system: MDA-MB-231 breast
RXF 393 renal = test system: RXF 393 renal
SF-268 CNS = test system: SF-268 CNS
SF-295 CNS = test system: SF-295 CNS
SF-539 CNS = test system: SF-539 CNS
UACC-257 melanoma = test system: UACC-257 melanoma
M14 melanoma = test system: M14 melanoma

| SMILES | growth (NCI-H23 lung) | growth (NCI-H226 lung) | growth (NCI-H322M lung) [%] | growth (HOP-62 NSCLC) [%] | growth (NCI-H460 lung) | growth (HOP-92 NSCLC) | growth (NCI-H522 lung) | growth (A549/ATCC NSCLC) | growth (786-0 renal) | growth (COLO 205 colon) | growth (DU-145 prostate) | growth (K-562 leukemia) | growth (MALME-3M melanoma) | growth (MDA-MB-231 breast) | growth (RXF 393 renal) | growth (SF-268 CNS) | growth (SF-295 CNS) | growth (SF-539 CNS) | growth (UACC-257 melanoma) | growth (M14 melanoma) |
| --- | --- | --- | --- | --- | --- | --- | --- | --- | --- | --- | --- | --- | --- | --- | --- | --- | --- | --- | --- | --- |
| CN1C(=O)/C(=C/c2ccc(C(=O)Nc3ncc(Cc4cccc(C(F)(F)F)c4)s3)cc2)SC1=S | 37.5% | 58% | 69.5 | 58.5 | 30.1% | 27.3% | 35.5% | 47.4% | 65% | 53% | 68.5% | 48.2% | 32.2% | 69.1% | 26.9% | 59.3% | 26.4% | 56.3% | 71.7% | 16.4% |
| COc1ccc(/C=C2\CN(C(=O)C(Cl)Cl)C/C(=C\c3ccc(OC)c(OC)c3)C2=O)cc1OC | -51.8% (active) | 42.8% | 30 | 34.3 | -51.9% (active) | -7.03% (active) | -14.1% (active) | 4.8% (active) | -94.9% (active) | -2.98% (active) | -16% (active) | 4.57% (active) | -70.9% (active) | 7.12% (active) | -67.1% (active) | 17.8% | -39.6% (active) | -23.8% (active) | 18.4% | – |
| COc1ccc(-c2cn(Cc3cc4ccccc4s3)nn2)cc1OCCN1CCCCC1 | 78.3% | 95.6% | 94.2 | 84 | 90% | 50% | 91.7% | 80.2% | 69.1% | 60.7% | 85.7% | 16.3% | 5.75% (active) | 45.9% | 44.2% | 70.8% | 70.6% | 79.7% | 41.1% | – |
| COc1ccc2c(c1)C(C)Cc1c(ncnc1-n1cnc3cc(C)ccc31)N2C (centres undefined) | 30.4% | 60% | 48.6 | 28.4 | 3.98% (active) | -2.48% (active) | 11.7% | 13.6% | 12.3% | -46.9% (active) | 10.2% | 7.68% (active) | 78.7% | 28.9% | 35.7% | 26% | 6.97% (active) | 10.7% | 47.3% | – |
| CCOc1ncc([N+](=O)[O-])c(OCC)n1 | 106% | 107% | 123 | 104 | 113% | 82.2% | 99.9% | 98.9% | 108% | 112% | 123% | 103% | 129% | 97.1% | 122% | 118% | 116% | 102% | 102% | – |
| Cc1cccc(N2C(=O)/C(=C/C(Cl)=C/c3ccc([N+](=O)[O-])cc3)SC2=S)c1C | 10.4% | -38.1% (active) | 82.2 | 17.2 | 21% | -28.1% (active) | -29.3% (active) | 22.6% | 1.63% (active) | -31.9% (active) | 27.3% | 3.9% (active) | -8.54% (active) | -6.22% (active) | -33.6% (active) | 40.5% | 22.3% | -3.16% (active) | 14.3% | – |
| CCN(CC)CCN1C(=O)c2c(c3c4ccccc4[nH]c3c3ccc4ccccc4c23)C1=O | -67.8% (active) | 87.5% | 87 | 55.3 | 16.3% | 66.2% | 67.8% | -60.9% (active) | -96.7% (active) | 78.7% | -92.3% (active) | -33% (active) | -85.7% (active) | -78.9% (active) | 47.1% | -45% (active) | 48.3% | -85.7% (active) | 105% | – |
| Cc1ccc(OCCOCCOCCOCCOCCOc2ccc(C)n(O)c2=S)c(=S)n1O | 14.1% | 6.73% (active) | 21.5 | 10.5 | 3.62% (active) | 34.3% | 25.8% | 13.2% | -0.0239% (active) | 10.4% | 17.3% | 14.5% | 16.5% | 29.8% | 40.6% | 12.5% | 16.8% | 1.52% (active) | -3.93% (active) | -4.25% (active) |
